Screening data: PubChem, National Center for Advancing Translational Sciences (NCATS)
GoLoco inh red = RGS12 GoLoco-Gai1 interaction inhibition; Potency, µM (top dose mostly 61.6 µM), for the others: at the highest dose activity, negative = inhibition, most hits filed as inhibitors; Gai1:RGS12 GoLoco peptide FP, rhodamine, 10 min; P63096; hit rate 0.44% among 230,000; active means well fitted inhibition curve with a large enough effect, not every such curve was filed as active; inactive means no such curve, though single readings can be large or run the other way; further: nearly all actives have a fitted effect of over 30% in size
Target sequence (P63096 whole entry, looked up): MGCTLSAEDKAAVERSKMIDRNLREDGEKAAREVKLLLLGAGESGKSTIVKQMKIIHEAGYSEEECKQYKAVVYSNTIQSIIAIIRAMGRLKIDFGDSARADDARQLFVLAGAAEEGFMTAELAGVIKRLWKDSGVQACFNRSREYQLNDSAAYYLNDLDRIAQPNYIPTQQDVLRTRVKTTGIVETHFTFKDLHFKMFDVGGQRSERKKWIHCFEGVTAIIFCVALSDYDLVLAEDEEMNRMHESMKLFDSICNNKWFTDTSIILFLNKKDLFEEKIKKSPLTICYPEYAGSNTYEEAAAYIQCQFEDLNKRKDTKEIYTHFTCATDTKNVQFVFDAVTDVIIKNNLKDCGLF
Tau fibril ThT = blocks human tau fibril formation measured by thioflavin T; P10636; recombinant tau K18 P301L, heparin-induced fibrillization, ThT fluorescence; Potency, µM (series often up to 57.4 µM), without a hit: at the highest dose activity, negative = inhibition, actives largely listed as inhibitors; hit rate 2.1% among 270,000; AID 1460; further: nearly all actives have a fitted effect of over 55% in size
Target sequence (P10636 561-689 P618L limits assumed): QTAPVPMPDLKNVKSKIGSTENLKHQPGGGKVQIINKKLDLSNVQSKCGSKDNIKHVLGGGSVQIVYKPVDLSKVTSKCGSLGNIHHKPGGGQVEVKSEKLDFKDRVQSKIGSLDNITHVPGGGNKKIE
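Tau K18 P301L fragment (15 uM unlabeled plus 0.24 uM Alexa 594-labeled) in 100 mM sodium acetate pH 7 with compound, fibrillization induced by 20 uM heparin for 6 hr at 37 C. Thioflavin T (30 uM) added, fluorescence read after 1 hr (ex 450, em 510 nm).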
TexasRed fluor = alters Texas Red total fluorescence, flagging assay interference | TRb/SRC2 Texas Red total fluorescence interference | Potency, µM (highest dose often 106 µM), for the others: top-dose fluorescence change, negative = quenching | hit rate 0.29% among 280,000; active means well fitted curve in either direction with a large enough effect; inconclusive means small, poorly fitted or top-dose-only effect
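Human TRβ ligand-binding domain (0.6 uM) and Texas Red SRC2 peptide (20 nM) in Tris buffer with 1 uM T3 and 5% DMSO were incubated with pinned compound for 5 hr at ambient temperature. Total fluorescence was computed as S + 2P (555/632 nm).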
TRb-SRC2 inh = TRbeta-SRC2 interaction inhibition; P10828; TRbeta-SRC2 peptide binding, fluorescence polarization; receptor liganded with 1 µM T3; Potency, µM (titrated, usually from 106 µM), for the others: at the highest dose activity change, negative = inhibition, most hits filed as inhibitors; hit rate 0.065% among 280,000;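 further: plate controls were bound peptide for no effect and peptide without receptor for full effect; nearly all actives have a fitted effect of over 50% in size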
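Decrease in fluorescence polarization of 20 nM Texas Red SRC2 coactivator peptide flagged inhibition of its binding to 0.6 uM TRb LBD; 1 uM T3 included, incubation 5 hr, ex 555/em 632 nm.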
Tau FP inhib = inhibitors of human tau fibril formation | P10636 | K18 P301L tau heparin fibrillization, Alexa594 FP, 6 h | Potency, µM (doses to about 57.7 µM), for inactives: at the highest dose activity, negative = inhibition, usual class: inhibitors | hit rate 0.39% among 280,000 | AID 1468; further: nearly all actives have a fitted effect of over 55% in size
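Steps: dispense K18 P301L tau (15 uM plus 0.24 uM Alexa 594 tracer, final) in pH 7 sodium acetate; add compound; add heparin (20 uM final); incubate 6 hr, 37 C; add ThT (30 uM final); after 1 hr ambient, read FP.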
Tau fluor counter = counter-screen for tau fibril formation inhibitors; Potency, µM (top dose mostly 57.7 µM), for inactives: top-dose activity change, negative = decrease; hit rate 0.93% among 280,000; tau K18 P301L Alexa594 fluorescence, heparin fibrillization; AID 1463; further: nearly all actives have a fitted effect of over 55% in size
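Human tau K18 P301L (15 uM unlabeled, 0.24 uM Alexa 594-labeled) in 100 mM sodium acetate pH 7 with 20 uM heparin, 6 hr at 37 C. ThT 30 uM added, 1 hr ambient; Alexa 594 FP and total fluorescence read at 555/632 nm.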
* = called active by the depositor; u = inconclusive; x = no result given; [ ] = remark or other dose. The list is not random: actives were taken first. Their share in the collection is about 3.1%. Unless noted, the call rests on the fitted dose curve; in most records, active means well fitted curve in the direction sought with a large enough effect; inconclusive means small, poorly fitted or top-dose-only effect, or another doubt; inactive means no such curve, though single readings can be large; an effect the other way counts as inactive or inconclusive. Unless noted, on the % scale 0 is the no-effect control and ±100 the full control effect; potency means the concentration at half of the fitted maximal effect.

SMILES	GoLoco inh red	Tau fibril ThT	TexasRed fluor	TRb-SRC2 inh	Tau FP inhib	Tau fluor counter
CCOC(=O)c1c(C)[nH]c(C)c1C(=O)CSc1ncccn1	1.3%	-7.2%	-4.2%	2.2%	10.6%	-3.9%
COC(=O)c1c(-c2cccs2)csc1NC(=O)COc1ccc(C(C)C)cc1	x	28.2µM*	-20.6%	-6.9%	u	-17.0%
Cc1ccc(C)n1-c1ccc(N2CCOCC2)nc1	-3.2%	12.6µM*	20.8%	5.3%	-13.0%	-29.1%
N#C/C(=C\C=C\c1ccccc1)c1nc(-c2ccc(Cl)cc2)cs1	20.6%	u	-1.6%	-4.7%	-9.3%	-28.5%
COc1ccc(-c2cc(-c3cc(OC)ccc3O)[nH]n2)cc1	6.7%	u	-12.4%	12.2%	-0.1%	15.8µM*[quencher]
Oc1ccc(N=Nc2nc(-c3ccccc3)c(-c3ccccc3)[nH]2)cc1	33.1%	4.47µM*	-4.5%	11.3%	u	11.2µM*[quencher]
COC(=O)c1c(-c2cccs2)csc1NC(=O)c1ccc(C)cc1	x	31.6µM*	-9.8%	0.3%	u	-24.7%
O=c1nc2n(c3cc(Cl)c(S(=O)(=O)N4CCOCC4)cc13)CCCCC2	2.5%	-5.3%	-1.7%	3.4%	-0.4%	0.1%
CCOC(=O)c1c(C)oc2c1c1c(c3ccccc32)OCN(Cc2ccccn2)C1	8.6%	u	-2.1%	1.2%	u	u
CCSc1nc2sc3c(c2c(=O)n1-c1ccc(C)c(Cl)c1)CCN(C(C)=O)C3	x	u	-2.1%	-5.5%	-8.3%	-10.8%
CCOc1ccccc1N1CCN(S(=O)(=O)CC)CC1	-4.6%	-16.3%	1.2%	3.7%	-7.7%	-0.7%
COc1cc(/C=C/c2ccc3cccc([N+](=O)[O-])c3n2)ccc1OCC(=O)O	8.1%	u	-14.6%	-0.9%	7.1%	-2.9%
CC(C)(C)c1cc(C(c2cccnc2)N2CCN(CCO)CC2)cc(C(C)(C)C)c1O (stereo not drawn)	-1.8%	20µM*	4.2%	-5.1%	u	-22.3%
Oc1cccc(NC(=S)N=Nc2c(O)[nH]c3ccc(Br)cc23)c1	3.8%	6.31µM*	-9.1%	1.7%	-1.5%	11.2µM*[quencher]
COc1cc2c(cc1NC(=S)NC(=O)c1c(OC)cccc1OC)oc1ccccc12	6.3%	-1.3%	2.1%	-16.9%	28.2µM*	-21.9%
CCNC(=O)CC1SC(=Nc2cccc(Cl)c2C)N(C)C1=O (stereo not drawn)	-15.9%	-14.5%	-5.0%	-0.8%	4.6%	-5.7%
CC(=O)N1CC=C2C(C#N)=C(N)C(C#N)(C#N)[C@H](c3ccoc3)[C@H]2C1	-7.3%	u	4.6%	-13.1%	u	-23.5%
COc1cc(NCc2ccc3nc(N)nc(N)c3c2C)cc(OC)c1OC	2.3%	20µM*	-17.6%	-2.8%	u	u
CCCOc1ccc(-c2nn(-c3ccccc3)cc2/C=C2\SC(N)=NC2=O)cc1	2.1%	7.9%	-3.4%[53 µM]	-3.8%[53 µM]	-14.0%	-26.5%
COc1ccc(NCC(O)Cn2cnc3c2c(=O)n(C)c(=O)n3C)cc1 (stereo not drawn)	5.6%	-4.2%	-2.3%	-2.8%	-1.4%	0.7%
O=C1NNC(c2ccccc2)=N/C1=C\c1ccco1	38.3%	17.8µM*	-3.9%	-0.7%	u	u
COc1ccc2c(c1)cc(CNc1ccc(OC)c(OC)c1)c(=O)n2CC(=O)Nc1ccc(F)cc1	x	u	-1.4%	-0.9%	6.3%	15.8µM*[quencher]
COc1ccc(N/C=C/C(=O)c2ccc3c(c2)OCO3)cc1OC	-8.0%	5.01µM*	-1.2%	1.0%	-4.7%	u
COc1ccc2sc3ccccc3c(=O)c2c1	5.6%	u	-5.2%	-3.3%	-0.4%	-21.4%
O=C(O)c1ccc(N/N=C/C=C/c2ccccc2[N+](=O)[O-])cc1	3.2%	12.6µM*	-3.4%	-13.8%	11.6%	-26.2%
SMILES	GoLoco inh red	Tau fibril ThT	TexasRed fluor	TRb-SRC2 inh	Tau FP inhib	Tau fluor counter
C(=N\Nc1nc2ccccc2[nH]1)/c1ccccn1	-3.7%	u	-0.7%	3.1%	-8.7%	-23.2%
Cc1nc(C)c(-c2csc(N)n2)s1	9.1%	-0.3%	-3.2%	0.0%	-10.2%	-2.2%
CCS(=O)(=O)c1nn2c(N)c(/C=C3/C=CC(=O)C(OC)=C3)c(=O)nc2s1	3.3%	u	-12.9%	8.4%	-1.7%	-24.1%
CCCC(=O)C1=C(c2ccc(C)c(C)c2)N(C(=O)CCC)n2c(CC)nnc2S1	x	u	-1.0%	4.3%	-9.4%	-18.3%
C=CCC(Nc1ccccc1)c1ccc(OC)c(OC)c1 (stereo not drawn)	3.0%	-9.2%	-4.0%	-0.7%	2.0%	-11.4%
CCNS(=O)(=O)c1ccc(NS(C)(=O)=O)cc1	1.3%	8.2%	0.6%	-8.6%	-5.3%	4.2%
O=C(N/N=C/c1cccc([N+](=O)[O-])c1)c1cccs1	4.5%	u	-12.1%	5.5%	3.0%	-20.9%
CCc1ccc(-c2csc3[n+]2CCN3C(C)=O)cc1	1.6%	25.1µM*	1.9%	-3.6%	u	-19.7%
O=C1c2ccccc2-c2onc3ccc(NCc4ccco4)c1c23	11.2µM*	3.16µM*	44.7µM*[fluorescent]	35.5µM*	25.1µM*	4.47µM*[quencher]
O=C(O)c1cc(O)c2c(c1)C(=O)c1cc(O)cc(O)c1C2=O	13.5%	7.08µM*	-9.7%	1.8%	-6.1%	u
Cc1cccc(OCCSc2nc3ccc(NC(=O)c4cccs4)cc3s2)c1	x	7.2%	6.7%	0.7%	7.08µM*	u
